Test results from PubChem BioAssay AID588351 (The Scripps Research Institute Molecular Screening Center, 2011).
Screen size: about 1,900 compounds; about 1,600 (84%) were called active.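 How the source made its calls: active means mean activation above a set limit taken from the primary screen (cut at about 8% in these data); inactive means the rest.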 So high a share suggests a set chosen from earlier hits. A selection follows.

Test: FXN GAA850 promoter activators in reporter cells, confirmation, cell-based, luminescence, HEK293 lucGAA850, triplicate (AID 588351);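 further: 0% = DMSO wells and 100% = 10 µM SAHA wells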
Conditions: HEK293 lucGAA850 FXN promoter luciferase reporter, 24 h; at 6 µM; hits give high values; 100% = activation by SAHA

For `Cc1ccc(-c2c3c(=O)n(C)c(=O)n(C)c3cn2-n2cnnc2)cc1`, which activation is on record?
Its activation is 19% (active).

For `Cc1cc(C)n2nc(CNS(=O)(=O)c3c(F)c(F)c(F)c(F)c3F)nc2n1`, which activation is on record?
The activation was 20.7% (active).

For `O=C1[C@H]2[C@@H](c3ccc(F)cc3)N3C(=O)N(c4ccc(C(F)(F)F)cc4)C(=O)[C@@]3(Cc3ccccc3)[C@H]2C(=O)N1C1CCCCC1`, which activation is on record?
Its activation is 16.2% (active).

For `CCCCCOc1ccc(CSC2=NCCN2)cc1[N+](=O)[O-]`, which activation is on record?
The activation was 38.6% (active).

Which activation does the source give for `CCN(C[C@H]1N[C@@](CC)(C(=O)OC)[C@H]2C(=O)N(Cc3ccccc3)C(=O)[C@@H]12)S(=O)(=O)c1ccc(C(F)(F)F)cc1` here?
Its activation is 10.5% (active).

Which activation does the source give for `N#Cc1c(N)nc2c3c(sc(=N)c2c1N)NC(=O)CC3c1ccccc1Cl` (centres undefined) here?
The activation was 24.2% (active).

For `Cc1ccc(C2Nc3cccc4cccc(c34)N2)cc1`, which activation is on record?
Its activation is 12.4% (active).

With `Cc1cc(C(=O)N/N=C\C(Br)=C\c2ccccc2)c(C)o1` as the molecule, how does the activation read?
The activation was 26.2% (active).

For `Cc1ccc(NC(=O)c2sc3nc(N)c(C#N)cc3c2N)cc1`, which activation is on record?
Its activation is 27.4% (active).

For `O=C1N=C(N2CCCC2)S/C1=C\c1cccc(Br)c1`, which activation is on record?
The activation was 20.9% (active).

Which activation does the source give for `O=C(Nc1ccc2c(c1)OCCO2)c1cnccn1` here?
Its activation is 25.8% (active).

With `COc1ccc(-c2nnc(SCC(=O)c3cccs3)o2)c(OC)c1` as the molecule, how does the activation read?
Its activation is 26.2% (active).

Which activation does the source give for `O=C(NCCCn1ccnc1)c1cc(-c2ccccc2)on1` here?
Its activation is 127% (active).

For `CC(C)(C)N1C(=O)[C@H]2[C@@H](c3ccc(Br)cc3)N3C(=O)N(c4cccc(Cl)c4)C(=O)[C@@]3(C)[C@H]2C1=O`, which activation is on record?
The activation was 6.82% (inactive).

Which activation does the source give for `Nc1ccc(C(=O)Nc2ccccc2N)cc1` here?
The activation was 55.7% (active).

Which activation does the source give for `CCCNC(=O)c1c(Cl)cnn1-c1ccc(C)cc1` here?
The activation was 31.2% (active).

Which activation does the source give for `COC(=O)c1ccc(CSc2nc3ccccc3c(=O)n2-c2cccc(OC)c2)o1` here?
Its activation is 16.6% (active).

For `O=[N+]([O-])c1ccc(C=Nc2ccc(Cl)cc2Cl)s1`, which activation is on record?
Its activation is 17.7% (active).

For `COc1ccc(N(CCC#N)S(=O)(=O)c2ccc(Cl)cc2)cc1`, which activation is on record?
Its activation is 3.78% (inactive).

With `O=C1[C@H]2[C@@H](c3ccc(Cl)cc3)N3C(=O)N(c4cccc(F)c4)C(=O)[C@@]3(Cc3ccccc3)[C@H]2C(=O)N1C1CCCCC1` as the molecule, how does the activation read?
The activation was 11.2% (active).

With `CCCCn1c(SCC(=O)NCCc2ccc(OC)c(OC)c2)nc2c1c(=O)n(C)c(=O)n2C` as the molecule, how does the activation read?
The activation was 8.75% (active).

Which activation does the source give for `CC[C@]1(C(=O)OC)[C@H]2C(=O)N(Cc3ccccc3)C(=O)[C@H]2[C@H]2CN=C(SCc3ccccc3)N21` here?
The activation was 6.5% (inactive).

For `O=C(CSc1cccc2cccnc12)N/N=C/c1cccnc1`, which activation is on record?
The activation was 10.9% (active).

Which activation does the source give for `CN(C)C(=S)N=c1ssc(=S)n1Cc1ccco1` here?
The activation was 32.8% (active).

Which activation does the source give for `c1ccc(-c2cc(-c3ccccc3)[nH]n2)cc1` here?
Its activation is 43% (active).

With `Cc1ccccc1Nc1c([N+](=O)[O-])ccc2nonc12` as the molecule, how does the activation read?
Its activation is 17% (active).

For `Fc1ccc2nc(N3CCCCC3)sc2c1`, which activation is on record?
The activation was 27.8% (active).

For `Cc1ccc(-c2nc3ccccc3[nH]c2=O)cc1`, which activation is on record?
The activation was 29.2% (active).

Which activation does the source give for `COc1ccccc1N1CCN(C(=O)c2cc(-c3ccc(Br)cc3)on2)CC1` here?
The activation was 2.35% (inactive).

Which activation does the source give for `O=c1[nH]cnc2c1c(-c1ccccc1)cn2-c1ccc(F)cc1` here?
Its activation is 9.89% (active).

For `CN(C)S(=O)(=O)c1ccc2oc(SCC(=O)Nc3ccccc3F)nc2c1`, which activation is on record?
The activation was 44.6% (active).

For `Cc1ccc(-n2c(C)cc(/C=C(\C#N)C(=O)NCC3CCCO3)c2C)cc1` (centres undefined), which activation is on record?
The activation was 41.3% (active).

Which activation does the source give for `COc1ccc(-c2csc(Cc3nc(O)cs3)n2)cc1` here?
Its activation is -4.16% (inactive).

Which activation does the source give for `Oc1ccccc1-c1cc(-c2ccc(Cl)cc2)n[nH]1` here?
Its activation is 46.8% (active).

Which activation does the source give for `O=C(NCc1ccco1)c1ccc(Cn2c(=O)c3sccc3n(Cc3ccc(F)cc3)c2=O)cc1` here?
The activation was 6.19% (inactive).

With `CCc1ccc(N(C(=O)c2csnn2)C(C(=O)NC2CCCCC2)c2ccncc2)cc1` (centres undefined) as the molecule, how does the activation read?
The activation was 12.1% (active).

With `COc1cc(/C=N/Nc2nc3ccccc3s2)ccc1O` as the molecule, how does the activation read?
Its activation is 34.8% (active).

For `Cn1c(=O)n(C)c2cc(S(=O)(=O)N3CCCc4ccccc43)ccc21`, which activation is on record?
The activation was 11.8% (active).

Which activation does the source give for `Cc1nc(-c2ccc(F)cc2)c(CC(=O)Nc2cc(S(=O)(=O)N3CCCCC3)ccc2C)s1` here?
The activation was 6.94% (inactive).
